# Test results taken from publication PMC5540273 (PLoS ONE, 2017).
# Several values for one entry are separate records, joined by “and”; a condition that tells them apart may be missing. Equal entries are not always repeated. Where two headings read alike, the source gives them in different places.
# Experiments:
# [1] = system: RIPK5; conditions: concentration: 1 μM, replicates: in singlicate; n = 1
# [2] = system: ROCK1; conditions: concentration: 1 μM, replicates: in singlicate, n = 1
# [3] = system: ROCK2; conditions: concentration: 1 μM, replicates: in singlicate, n = 1
# [4] = system: ROS1; conditions: concentration: 1 μM, replicates: in singlicate, n = 1
# [5] = system: RPS6KA4(Kin.Dom.1-N-terminal); conditions: concentration: 1 μM, replicates: in singlicate, n = 1
# [6] = system: RPS6KA4(Kin.Dom.2-C-terminal); conditions: concentration: 1 μM, replicates: in singlicate; n = 1
# [7] = system: RPS6KA5(Kin.Dom.1-N-terminal); conditions: concentration: 1 μM, replicates: in singlicate, n = 1
# [8] = system: RPS6KA5(Kin.Dom.2-C-terminal); conditions: concentration: 1 μM, replicates: in singlicate, n = 1
# [9] = system: T1, RSK1(Kin.Dom.1-N-terminal); conditions: concentration: 1 μM, replicates: in singlicate, n = 1
# T1 construct: gene RPS6KA1
# [10] = system: T2, RSK1(Kin.Dom.2-C-terminal); conditions: concentration: 1 μM, replicates: in singlicate; n = 1
# T2 construct: gene RPS6KA1
# 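Note: KINOMEscan kinase panel screen.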
Compound,%Inh [1],%Inh [2],%Inh [3],%Inh [4],%Inh [5],%Inh [6],%Inh [7],%Inh [8],%Inh [9],%Inh [10],%Inh ([2]; 1 µM),%Inh ([3]; 1 µM),%Inh ([4]; 1 µM),%Inh ([5]; 1 µM),%Inh ([7]; 1 µM),%Inh ([8]; 1 µM),%Inh ([9]; 1 µM)
COc1ccc(Nc2nccc(N3CCC(NC(=O)Nc4cc(C)ccc4C)C3)n2)cc1 (stereo not drawn) [GSK1379741],0%,14%,0%,0%,0%,0%,8%,19%,6%,0%,,,,,,,
COc1cc(Nc2nccc(N3CCC(NC(=O)c4cccc(NC(C)=O)c4)C3)n2)cc(OC)c1OC (stereo not drawn) [GSK1379754],0%,32%,49%,44%,23%,0%,11%,0%,58%,0%,,,,,,,
O=C1Cc2cc(Nc3nc(NCc4cccc(S(=O)(=O)C(F)(F)F)c4)ncc3C(F)(F)F)ccc2N1,4%,6%,13%,3%,11%,24%,0%,0%,41%,0%,,,,,,,
Nc1nccc(-c2c(-c3ccc(F)cc3)ncn2C2CCN(CC(F)(F)F)CC2)n1 [SB-236560],13%,38%,49%,14%,0%,0%,0%,0%,0%,27%,,,,,,,
COc1cc2c(cc1OCCN1CCN(C)CC1)ncc1c3ccc(C#N)cc3[nH]c21,33%,98.1%,99.4%,0%,0%,0%,0%,71%,0%,26%,,,,,,,
O=c1cc(N2CCOCC2)nc2n(Cc3cccc4ccccc34)ccn12 [GSK2333389],0%,0%,19%,0%,12%,0%,0%,0%,0%,0%,,,,,,,
Fc1ccc(-c2ncn(CCCN3CCOCC3)c2-c2cccnc2)cc1 [SB-211743],9%,0%,6%,27%,31%,0%,0%,5%,2%,9%,,,,,,,
Cc1nnc(-c2ccc(C)c(-c3ccc(C(=O)Nc4ccc(NS(C)(=O)=O)cc4)cc3)c2)o1 [GW702865],4%,0%,11%,0%,1%,0%,0%,17%,13%,0%,,,,,,,
CCc1ccnc(/C=C/c2n[nH]c3cc(Sc4ccccc4C(=O)NC)ccc23)c1,0%,0%,0%,19%,0%,0%,0%,0%,0%,3%,,,,,,,
O=C(NCCNc1ccnc(Nc2ccc(F)cc2)n1)c1cc2ccccc2s1 [GSK1379874],0%,29%,30%,15%,0%,0%,4%,0%,26%,0%,,,,,,,
CN1c2ccc(NCc3ccc(F)cc3)cc2-c2c(cnn2C)S1(=O)=O,0%,0%,0%,0%,0%,0%,0%,0%,0%,20%,,,,,,,
CCc1nc(-c2cccc(C)c2)c(-c2ccnc(NCc3ccccc3)c2)s1,14%,0%,0%,0%,0%,1%,1%,4%,0%,57%,,,,,,,
COc1ccc(Nc2ncc(C#N)c(Nc3ccccc3C(N)=O)n2)cc1N1CCN(C)CC1.Cl [GSK1558669],98.7%,87%,91.2%,97%,100%,97%,98%,44%,99.7%,47%,,,,,,,
CC(C)(CN)c1nc(-c2ccc(Cl)c(O)c2)c(-c2ccncc2)[nH]1.O=C(O)C(F)(F)F [SB-477794],0%,,,,,0%,,,,35%,28% and 43%,49% and 40%,15% and 53%,0% and 23%,5% and 0%,7% and 36%,16% and 15%
NS(=O)(=O)CCc1cccc(Nc2nccc(-c3c(-c4cccc(NC(=O)c5c(F)cccc5F)c4)nn4ccccc34)n2)c1 [GSK336735],10%,24%,0%,79%,53%,0%,63%,6%,100%,0%,,,,,,,
